# Source: PubChem BioAssay
# TDP1 cell CPT: qHTS for Inhibitors of human tyrosyl-DNA phosphodiesterase 1 (TDP1): qHTS in cells in presence of CPT. chicken DT40 Tdp1-/-;hTDP1 cells + 20 nM CPT, ATP luminescence, 48 h. Potency, µM (series often up to 46.2 µM), for the others: at the highest dose activity change, negative = growth inhibition, actives largely listed as inhibitors. 420,000 tested, 12% active. AID 686979, 2013; further: potency means the concentration at half of the fitted maximal effect; nearly all actives have a fitted effect of over 55% in size
#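 Chicken DT40 Tdp1-/- cells complemented with human TDP1, 400 cells/well, exposed to compounds plus 20 nM camptothecin for at least 48 h at 37 C; viability read as ATP content by CellTiter-Glo luminescence.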
# DT40 TDP1 no CPT: qHTS for Inhibitors of human tyrosyl-DNA phosphodiesterase 1 (TDP1): qHTS in cells in absence of CPT. Potency, µM (titrated, usually from 46.2 µM), for the others: at the top dose activity change, negative = growth inhibition, hits mostly inhibitors. 420,000 tested, 15% active. DT40 Tdp1-/- hTDP1 cells, no CPT, ATP luminescence, 48 h; further: potency means the concentration at half of the fitted maximal effect; nearly all actives have a fitted effect of over 55% in size
#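 No-CPT arm: Tdp1-/-;hTDP1 DT40 cells (400/well) plus compounds, incubated ≥48 hr at 37 °C. Readout CellTiter-Glo luminescence.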
# IL-1B inflam inh: qHTS for Inhibitors of Inflammasome Signaling: IL-1-beta AlphaLISA Primary Screen; THP-1 LPS/ATP IL-1B secretion, AlphaLISA, 16 h; hits give low values; activity change, % at 57.5 µM; AID 743279, 2014; 360,000 tested, 4.7% active; in the data active means activity change below about -50%; inconclusive means mostly about -30% to -49%
#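 THP-1 cells pretreated 1 hr with compounds (up to 57.5 uM final), then stimulated with LPS (250 ng/mL final) plus ATP (1.25 mM final); secreted IL-1B measured by AlphaLISA after 16 hr, decreased signal indicating inhibition.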
# HT1080NT lethal: qHTS for induction of synthetic lethality in tumor cells producing 2HG: qHTS for the HT-1080-NT fibrosarcoma cell line. Potency, µM (top dose mostly 46.1 µM), without a hit: top-dose activity, negative = less viability, most hits filed as cytotoxic. 360,000 tested, 1.6% active. HT-1080-NT fibrosarcoma viability, CellTiter-Glo ATP luminescence, 48 h;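 further: NT is the 2HG producing partner of a matched IDH1 knockdown line; potency means the concentration at half of the fitted maximal effect; 0% = DMSO-treated cells and -100% = media-only wells without cells; nearly all actives have a fitted effect of over 55% in size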
#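 Read-out is CellTiter-Glo luminescence after 10 minutes at room temperature, following 48 hours' compound treatment of HT-1080-NT cells (750 cells/well, RPMI, 5% FBS, 37 degrees C).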
# HT1080 IDH1KD tx: qHTS for induction of synthetic lethality in tumor cells producing 2HG: qHTS for the HT-1080-IDH1KD cell line; HT-1080 IDH1 knockdown viability, ATP luminescence, 48 h; Potency, µM (top dose mostly 46.1 µM), for the others: top-dose activity, negative = toxicity, hits mostly cytotoxic; 360,000 tested, 2% active;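 further: potency means the concentration at half of the fitted maximal effect; 0% = DMSO wells and -100% = cell-free medium wells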
#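 CellTiter-Glo luminescence after 48 h compound exposure at 37 degrees C of IDH1-knockdown HT-1080 cells in 5% FBS RPMI. %Activity scaled between DMSO wells and cell-free media wells, with curves fitted and assigned curve classes.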
# Starred values were filed as active, the others as inactive; ? = inconclusive; . = no result given; [ ] = dose if it differs, or a comment. In the library only some 19% were active in any assay of this set; here they are far more common. Unless noted, the call rests on the fitted dose curve; in most records, active means well fitted curve in the direction sought with a large enough effect; inconclusive means small, poorly fitted or top-dose-only effect, or another doubt; inactive means no such curve, though single readings can be large; an effect the other way counts as inactive or inconclusive. Unless noted, on the % scale 0 is the no-effect control and ±100 the full control effect.
SMILES,TDP1 cell CPT,DT40 TDP1 no CPT,IL-1B inflam inh,HT1080NT lethal,HT1080 IDH1KD tx
O=C(NCCc1cn2ccccc2n1)c1cc(COc2ccc3ncccc3c2)on1,4.1µM*,5.8µM*,-11,-4%,-28%
CC1(c2ccccc2)NC(=O)N(CC(=O)N2CCN(S(=O)(=O)c3c(F)cccc3F)CC2)C1=O (configuration not stated),-16%,-19%,7,-7%,-3%
Cc1noc(C)c1COc1ccc(CC(=O)NCCc2ccccn2)cc1,-8%,?,16,?,13%
COc1c(O)cc2c(c1O)[C@@H]1O[C@H](CO)[C@@H](O)[C@H](O)[C@H]1OC2=O,2%,2%,3,15%,0%
CC(C)CCNC(=O)NC(=O)COC(=O)/C=C/c1cc(Br)ccc1F,?,?,-6,29%,28%
CCCSc1ncc(Cl)c(C(=O)Nc2c(C(=O)c3ccc(C)cc3)oc3ccccc23)n1,-3%,0%,.,.,.
COc1cccc(C(C(=O)NCc2ccccc2)N2CCN(c3ccccc3F)CC2)c1OC (configuration not stated),21µM*,16µM*,-26,-16%,-10%
Cc1nn(-c2ccccc2)c2c1C(c1ccc([N+](=O)[O-])cc1)C(C#N)=C(N)O2 (configuration not stated),15µM*,?,-12,-4%,0%
CN(CC(=O)Nc1cccc(F)c1)C(=O)CCCc1nc2ccccc2c(=O)[nH]1,?,-5%,12,-6%,-18%
O=C1N[C@@H](c2ccccc2)COC(=O)[C@H](Cc2ccc(F)cc2)CC/C=C/C[C@H]1CC(=O)N(CCO)Cc1ccccc1,18µM*,15µM*,-29,?,?
Cc1ccccc1NC(=O)CSC1=Nc2ccccc2C2=NC(CCC(=O)NCc3ccccc3)C(=O)N12 (configuration not stated),-26%,?,.,.,.
CN1C(=O)C(O)(CC(=O)c2ccncc2)c2ccccc21 (configuration not stated),?,?,-53*,-4%,-3%
CC(C)C(NS(C)(=O)=O)c1nnc2n1CCN(Cc1ccc(Cl)cc1)CC2 (configuration not stated),3%[9.04 µM],?,.,.,.
COC(=O)c1ccc(/C=N/OCC(=O)NC2CCCC(C)C2C)cc1 (configuration not stated),?,?,4,-11%,-9%
COc1cc(NC(=O)c2ccc(-c3nc(CSc4ccccc4)c(C)o3)cc2)cc(OC)c1,18µM*,15µM*,.,.,.
O=C(Nc1ccccc1)N1CC2(CCN(C(=O)c3cnccn3)CC2)C1,3%,1%,.,.,.
O=C(CSc1nc(-c2ccccc2)no1)N1CCCCC1,?,3.7µM*,.,.,.
O=C(c1ccccc1)c1ccc(Cn2cc(CCCO)nn2)cc1,8.2µM*,5.8µM*,39,0%,1%
COc1ccc(S(=O)(=O)N2CCCCC2)cc1NC(=O)CNc1ccccc1C(C)=O,23µM*,?,19,-6%,-1%
N#Cc1cccc(NC(=O)CSc2cccc[n+]2[O-])c1,5%,1%,4,11%,10%
CCN(c1ccc(OC)cc1)S(=O)(=O)c1nnc(NC(=O)c2ccc(C)cc2)s1,?,?,5,2%,0%
OCCN1CCN(c2ncnc3c2ncn3[C@H]2CN(Cc3ccc(Cl)cc3)C[C@@H](CO)O2)CC1,?,-29%,16,1%,1%
Nc1nc(-c2cccs2)c(NC(=O)c2ccccc2)s1,16µM*,18µM*,-95*,-29%,?
CC(=O)c1c(C(C)=O)c(C)n(-c2ccc(C)c(NC(=O)c3ccccc3Cl)c2)c1C,?,?,-3,0%,-22%
CC(=O)c1ccc(NC(=O)Nc2ccc(S(=O)(=O)N3CCCC3)cc2)cc1,?,15µM*,-108*,-1%,-1%
SMILES,TDP1 cell CPT,DT40 TDP1 no CPT,IL-1B inflam inh,HT1080NT lethal,HT1080 IDH1KD tx
CCOc1ccc(/C(O)=C2/C(=O)C(=O)N(CCCn3ccnc3)C2c2cccs2)cc1Cl (configuration not stated),-2%,9%,26,3%,4%
C=CCNC(=O)C(=O)NCCOc1ccccc1Cl,12µM*,?,16,?,?
O=C(/C=C/c1cccc([N+](=O)[O-])c1)Nc1ccc(NC(=O)c2cccs2)cc1,5%,3%,8,6%,7%
O=C(CCNS(=O)(=O)c1ccc(Br)cc1)NCc1ccc(Cl)cc1,?,0%,-20,-13%,-7%
Cc1[nH]n(-c2ccccc2)c(=O)c1C(c1cccc([N+](=O)[O-])c1)c1c(C)[nH]n(-c2ccccc2)c1=O,?,21µM*,-85*,1%,-8%
COC(=O)c1cc(Cl)ccc1NCC(N)c1ccccc1 (configuration not stated),18µM*,?,?,21µM*,18µM*
CC(=O)/C(=N/Nc1ccccc1)N1CCOCC1,-17%,-5%,-12,5µM*,-16%
CC1CC(C)CN(C(=O)C2CCN(S(=O)(=O)c3ccc4c(c3)CC(C)N4C(=O)C3CC3)CC2)C1 (configuration not stated),16µM*,?,?,-17%,-5%
COC(=O)c1ccc(NC(=O)CSc2nc(=O)n(Cc3ccco3)c3c2CCC3)cc1,-28%,?,.,.,.
COc1ccc(C(=O)NCCc2c[nH]c3ccccc23)cc1,?,-18%,-11,1%,-2%
O=c1oc2ccccc2cc1N1CCOCC1,-9%,-12%,19,19%,6%
O=C(CSc1ncc(S(=O)(=O)c2ccc(Br)cc2)c(=O)[nH]1)NCc1ccccc1Cl,1%,7%,.,.,.
O=C(c1cccs1)N1CCN(c2ccc([N+](=O)[O-])cc2F)CC1,?,-21%,0,0%,1%
O=[N+]([O-])c1ccc(Cl)c(S(=O)(=O)Nc2ccc(S(=O)(=O)N3CCOCC3)cc2)c1,-2%,-12%,11,1%,-4%
O=C(CNC(=O)c1ccco1)N/N=C/c1ccc(C(=O)O)cc1,3%,-10%,11,13%,9%
Cc1nn(-c2ccccc2)c(Cl)c1C(=O)N(C)CC(=O)Nc1cccc(F)c1,?,?,-16,-2%,-8%
Cc1cccc(C)c1OCCCCN1CCNCC1,-13%,-21%,0,-5%,2%
CCn1c(CN2CCCCC2)nc2cc(NC(=O)COc3ccc(C(C)(C)C)cc3)ccc21,12µM*,8.2µM*,.,.,.
COC(=O)c1ccc(OC)c(CSc2nnc(-c3ccc(C(C)(C)C)cc3)o2)c1,16µM*,21µM*,-3,-3%,-3%
Cc1ccc(-c2cc(C(F)F)n3ncc(C(=O)Nc4c(C)nn(Cc5c(Cl)cccc5Cl)c4C)c3n2)cc1,10µM*,15µM*,-7,-10%,-17%
